A short description of experiment [1]: qHTS Assay for Identifying Gametocytocidal Compounds (AID 743244; active = well fitted curve in the direction sought with a large enough effect; an effect the other way counts as inactive or inconclusive; also: potency is read from the fitted curve at half-maximal effect;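 as to max response: % is scaled to controls: 0 for no effect and ±100 for the full control effect; actives lower the fluorescent signal which means gametocytes are killed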). As to conditions: P. falciparum 3D7 stage III-V gametocytes, alamarBlue, 72 h; max response: stronger effect = lower value. The method in brief: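 Fluorescence at Ex 525/Em 598 nm, recorded 24 h after alamarBlue addition, reports residual metabolic activity of 3D7 gametocytes (stages III–V) following 72 h compound exposure at 37 °C, 5% CO2.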
On the technique in general: In qHTS, concentration-response curves come from the screen itself.

The nature of experiment [2]: qHTS profiling for inhibitors of Plasmodium falciparum (3D7) proliferation (AID 743322).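 Also: infected erythrocytes exposed to compound for 72 h before lysis; 100% = DMSO vehicle wells and 0% = 0.29 µM artemisinin.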 The following applies: P. falciparum 3D7 proliferation; at 28.7 µM (top of the series) unless noted. The method in brief: (§1)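 Parasite DNA was quantified by SYBR Green I fluorescence (ex 485, em 535 nm) after overnight lysis in saponin/Triton buffer at room temperature. Cultures at 0.3% parasitemia and 2.5% hematocrit were first exposed to compound for 72 h at 37 C; signals were normalised to artemisinin (0.29 uM) and vehicle wells.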

A short description of experiment [3]: qHTS profiling for inhibitors of Plasmodium falciparum (DD2) proliferation (AID 743323). As to conditions: lower = more inhibition; at 28.7 µM (top of the series) unless noted. The method in brief:
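Parasite DNA quantified by SYBR Green fluorescence (ex 485, em 535 nm) after saponin/Triton lysis and overnight dark incubation. Cultures: 0.3% parasitemia, 2.5% hematocrit, 72 h, 37 C; data scaled between DMSO and 0.29 uM artemisinin.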

A short description of experiment [4]: qHTS profiling of the MIPE4 collection as inhibitors of Plasmodium falciparum (3D7) proliferation (AID 743344).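 Also: scaled between DMSO vehicle wells and 0.29 µM artemisinin as full inhibition.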 As to conditions: P. falciparum 3D7 in erythrocytes, SYBR Green DNA fluorescence, 72 h; at 28.5 µM (top of the series) unless noted. The method in brief: as §1
A short description of experiment [5]: qHTS profiling of the MIPE4 collection as inhibitors of Plasmodium falciparum (DD2) proliferation (AID 743345). The following applies: P. falciparum Dd2 in erythrocytes, SYBR Green DNA, 72 h; at 28.5 µM (top of the series) unless noted. The method in brief:
as §1

Experiment [6] can be described thus: qHTS profiling of the MIPE4 collection as inhibitors of Plasmodium falciparum (DD2) proliferation (Rep 2) (AID 743346). The following applies: P. falciparum Dd2 in erythrocytes, SYBR Green DNA, 72 h; at 28.5 µM (top of the series) unless noted. The method in brief:
as §1

The nature of experiment [7]: qHTS profiling for inhibitors of Plasmodium falciparum (HB3) proliferation (AID 743324; active = well fitted curve in the direction sought with a large enough effect; an effect the other way counts as inactive or inconclusive;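 also: 100% = DMSO vehicle wells and 0% = artemisinin-treated control wells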). The following applies: Plasmodium falciparum HB3 blood-stage proliferation; at 28.7 µM (top of the series) unless noted. The method in brief:
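SYBR Green fluorescence (485 ex/535 em) of lysed cultures, incubated overnight at room temperature in the dark, quantifies parasite DNA. Infected erythrocytes at 0.3% parasitemia and 2.5% hematocrit were exposed 72 h; values normalized to DMSO and 0.29 uM artemisinin controls.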

Experiment [8] is described as follows: qHTS profiling of the MIPE4 collection as inhibitors of Plasmodium falciparum (HB3) proliferation (AID 743347).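 Also: plate controls were DMSO vehicle wells for no effect and artemisinin wells for full effect.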 As to conditions: P. falciparum HB3 in erythrocytes, SYBR Green DNA, 72 h; at 28.5 µM (top of the series) unless noted. The method in brief: as §1

The source of these data is PubChem BioAssay (NCATS).

“And” between values parts separate entries of the source, which are not always exact repeats. Equal values may be shown once. Records with an inconclusive call do not appear. The source made the active and inactive calls. Unless noted, no rule for the calls is given here.

Regarding `CN([C@@H](Cc1ccc(OS(=O)(=O)c2cccc3cnccc23)cc1)C(=O)N1CCN(c2ccccc2)CC1)S(=O)(=O)c1cccc2cnccc12`, the Potency in experiment [1] is 18.7 µM (active). For the same compound, in experiment [2], the remaining parasite growth % (stronger effect = lower value) was 0.0531% and -0.942%. In addition, the activity, percent of control in experiment [3] was 0.806% and 0.455%. Further, the parasite growth, % of DMSO control in experiment [4] came out at 5.27%. Further, the parasite growth remaining, % of DMSO control (lower = more inhibition) in experiment [5] turned out to be 6.98%. Also, the parasite growth, % of control (lower = inhibition) in experiment [6] was 12.9%.

For the compound `COc1ccc(-c2oc3cc(OC)ccc3c2C(=O)c2ccc(C#N)cc2)cc1`, in experiment [1], the max response is 8.18% (inactive). In experiment [2], the remaining parasite growth % (stronger effect = lower value) was 62.8%. This compound also showed an activity, percent of control in experiment [3] of 77%. In addition, in experiment [7], the remaining proliferation (% of control), lower = more inhibition worked out at 23.4%. The parasite growth, % of DMSO control in experiment [4] was found to be 23.1%. In addition, in experiment [5], the parasite growth remaining, % of DMSO control (lower = more inhibition) came to 81.9%. For the same compound, in experiment [6], the parasite growth, % of control (lower = inhibition) came out at 14.8%. This compound came in with a growth, % of control in experiment [8] of 16.7%.

On to `O=C(Nc1ccc(F)c(C(F)(F)F)c1)Nc1nnc(-c2ccncc2)s1`, for which the max response in experiment [1] is 6.18% (inactive). Moreover, the remaining parasite growth % (stronger effect = lower value) in experiment [2] stood at 94.5%. For the same compound, the activity, percent of control in experiment [3] worked out at 90%. In experiment [4], the parasite growth, % of DMSO control was found to be 19.3%. The parasite growth remaining, % of DMSO control (lower = more inhibition) in experiment [5] is 14.4%. This compound yielded a parasite growth, % of control (lower = inhibition) in experiment [6] of 25.2%. Moreover, the growth, % of control in experiment [8] was found to be 4.4%.

Regarding `O=C1[C@H](Cc2ccc(O)cc2)N2C(=O)CCN(C(=O)NCc3ccccc3)[C@H]2CN1Cc1cccc2ccccc12`, the max response in experiment [1] was -13% (inactive). For the same compound, in experiment [2], the remaining parasite growth % (stronger effect = lower value) was determined as 32.3%. The same compound registered an activity, percent of control in experiment [3] of 43.6%. Further, in experiment [7], the remaining proliferation (% of control), lower = more inhibition is -0.183%. In experiment [4], the parasite growth, % of DMSO control is 5.06%. Also, the parasite growth remaining, % of DMSO control (lower = more inhibition) in experiment [5] stood at 56%. The compound also had a parasite growth, % of control (lower = inhibition) in experiment [6] of 40.6%. Also, the growth, % of control in experiment [8] came out at 12.1%.

On to `Oc1cccc(-c2nc(N3CCOCC3)c3oc4ncccc4c3n2)c1`, for which the max response in experiment [1] was -13.9% (inactive). In addition, the remaining parasite growth % (stronger effect = lower value) in experiment [2] is -0.106%. Also, the activity, percent of control in experiment [3] amounted to 2.54%. Also, in experiment [4], the parasite growth, % of DMSO control turned out to be 6.68% [at 57.5 µM]. The parasite growth remaining, % of DMSO control (lower = more inhibition) in experiment [5] was found to be 8.08% [at 57.5 µM]. The compound also displayed a parasite growth, % of control (lower = inhibition) in experiment [6] of 21.1% [at 57.5 µM]. Besides, in experiment [8], the growth, % of control turned out to be 5.67% [at 57.5 µM].

Consider `O=C(NOC[C@H](O)CO)c1ccc(F)c(F)c1Nc1ccc(I)cc1F`, for which the max response in experiment [1] is 24.9% (inactive). Besides, the remaining parasite growth % (stronger effect = lower value) in experiment [2] was determined as 106%. The compound also showed an activity, percent of control in experiment [3] of 98.3%. For the same compound, in experiment [4], the parasite growth, % of DMSO control is 86.4%. In addition, in experiment [5], the parasite growth remaining, % of DMSO control (lower = more inhibition) was determined as 102%. The compound further returned a parasite growth, % of control (lower = inhibition) in experiment [6] of 95.7%.

On to `COc1cc2nccc(Oc3ccc(NC(=O)NC4CC4)c(Cl)c3)c2cc1C(N)=O`, for which the max response in experiment [1] was -10.8% (inactive). For the same compound, the remaining parasite growth % (stronger effect = lower value) in experiment [2] is 63.1%. Moreover, in experiment [3], the activity, percent of control was 67.5%. The compound further had a parasite growth, % of DMSO control in experiment [4] of 17.7%. Also, in experiment [5], the parasite growth remaining, % of DMSO control (lower = more inhibition) was found to be 70.8%. Moreover, in experiment [6], the parasite growth, % of control (lower = inhibition) is 30.6%.

On to `Nc1nc2[nH]cc(CCc3ccc(C(=O)N[C@@H](CCC(=O)O)C(=O)O)cc3)c2c(=O)[nH]1`, for which the max response in experiment [1] is 97.2% (inactive) and -5.73% (inactive). The remaining parasite growth % (stronger effect = lower value) in experiment [2] came to 14.6%. Further, the activity, percent of control in experiment [3] came to 10.6%. The remaining proliferation (% of control), lower = more inhibition in experiment [7] amounted to 4.66%. In experiment [4], this compound came in with a parasite growth, % of DMSO control of 55.6%. For the same compound, the parasite growth remaining, % of DMSO control (lower = more inhibition) in experiment [5] was 48.3%. For the same compound, the parasite growth, % of control (lower = inhibition) in experiment [6] was 26.3%. The same compound had a growth, % of control in experiment [8] of 139%.

For the compound `CCN(CC)CCCC(C)Nc1nc(C)cc(Nc2ccc3nc(C)cc(N)c3c2)n1` (configuration not stated), the remaining parasite growth % (stronger effect = lower value) in experiment [2] turned out to be 29.9%. Also, in experiment [3], the activity, percent of control was 17.1%. This compound yielded a parasite growth, % of DMSO control in experiment [4] of 25%. In addition, the parasite growth remaining, % of DMSO control (lower = more inhibition) in experiment [5] was 21.1%. This compound came in with a parasite growth, % of control (lower = inhibition) in experiment [6] of 14.4%.

Consider `CC(C=CC1=C(C)CCCC1(C)C)=CC=CC(C)=CC(=O)O`, for which the parasite growth, % of DMSO control in experiment [4] is 76.8% and 52.8%. Also, the parasite growth remaining, % of DMSO control (lower = more inhibition) in experiment [5] is 85.9% and 87.9%. Also, in experiment [6], the parasite growth, % of control (lower = inhibition) is 81.2% and 51.5%. Moreover, in experiment [8], the growth, % of control was 106% and 85.5%.

Regarding `CN(C)c1ccc(C2Nc3ccc4ccccc4c3C3=C2C(=O)CC(C)(C)C3)cc1Br` (configuration not stated), the max response in experiment [1] was -26.5% (inactive). Besides, the remaining parasite growth % (stronger effect = lower value) in experiment [2] was determined as 2.48%. Also, in experiment [3], the activity, percent of control stood at 6.15%. Further, in experiment [4], the parasite growth, % of DMSO control turned out to be 28.5%. In experiment [5], the parasite growth remaining, % of DMSO control (lower = more inhibition) is 15%. Further, the parasite growth, % of control (lower = inhibition) in experiment [6] came out at 33.7%. Further, the growth, % of control in experiment [8] was 78%.
